Unmarked numbers belong to inactive results.
Each compound was assayed against T1, VCPIP1 (UniProt Q96JH7) (assay: log2 ratio of Biotin-Ahx-Ub-VS probe labelling (fragment/DMSO); higher = less target engagement (more negative = stronger competition), active = hit call of the paper (q ≤ 0.05, log2 ratio ≤ -1)). Conditions: compound concentration: 200 uM; treatment time: 3 h.
T1 sequence (whole entry): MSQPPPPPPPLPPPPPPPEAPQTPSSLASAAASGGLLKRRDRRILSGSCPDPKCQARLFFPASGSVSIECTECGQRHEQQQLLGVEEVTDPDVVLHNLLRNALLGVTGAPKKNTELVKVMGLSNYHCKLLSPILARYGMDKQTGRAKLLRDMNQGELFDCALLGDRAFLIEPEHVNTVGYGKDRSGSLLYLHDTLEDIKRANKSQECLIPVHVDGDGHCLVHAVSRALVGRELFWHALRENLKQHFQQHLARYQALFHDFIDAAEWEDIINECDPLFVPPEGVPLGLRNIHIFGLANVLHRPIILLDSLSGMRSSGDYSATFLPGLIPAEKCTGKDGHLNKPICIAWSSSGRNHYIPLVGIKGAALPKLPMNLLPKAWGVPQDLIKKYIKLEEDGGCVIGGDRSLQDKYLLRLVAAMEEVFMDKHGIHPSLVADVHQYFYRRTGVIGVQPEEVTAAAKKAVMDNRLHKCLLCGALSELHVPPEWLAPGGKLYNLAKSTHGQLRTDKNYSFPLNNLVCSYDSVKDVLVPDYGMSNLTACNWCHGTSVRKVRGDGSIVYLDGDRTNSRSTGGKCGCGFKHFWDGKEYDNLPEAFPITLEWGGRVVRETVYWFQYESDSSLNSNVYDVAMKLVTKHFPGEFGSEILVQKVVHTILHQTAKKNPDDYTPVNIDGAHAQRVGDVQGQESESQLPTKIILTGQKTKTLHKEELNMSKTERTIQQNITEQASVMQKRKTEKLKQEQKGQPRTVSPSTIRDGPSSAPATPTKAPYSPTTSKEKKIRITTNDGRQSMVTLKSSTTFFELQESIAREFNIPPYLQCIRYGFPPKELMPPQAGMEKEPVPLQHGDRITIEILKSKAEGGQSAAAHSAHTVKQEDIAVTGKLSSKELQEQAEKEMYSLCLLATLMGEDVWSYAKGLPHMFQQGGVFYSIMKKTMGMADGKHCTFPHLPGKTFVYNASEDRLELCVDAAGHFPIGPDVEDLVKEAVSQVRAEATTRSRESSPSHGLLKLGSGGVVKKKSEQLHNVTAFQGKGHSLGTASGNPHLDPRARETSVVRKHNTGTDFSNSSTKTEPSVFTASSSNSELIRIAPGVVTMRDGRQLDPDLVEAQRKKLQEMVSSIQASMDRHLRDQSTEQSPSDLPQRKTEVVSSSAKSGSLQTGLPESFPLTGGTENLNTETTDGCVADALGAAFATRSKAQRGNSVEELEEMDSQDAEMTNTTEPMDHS
Description: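 Competitive ABPP in HEK293T cell lysate. Lysates were treated with each chloroacetamide fragment at 200 µM for 3 h, then with Biotin-Ahx-Ub-VS (0.5 µM, 1 h), NeutrAvidin-enriched and analysed by diaPASEF LC-MS/MS. Protein LFQ was median-normalised; average log2 ratio is fragment/DMSO from an unpaired t-test (n=3 treated, n=44 DMSO). Hits: q ≤ 0.05, log2 ratio ≤ -1, unique peptides ≥ 2.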

Row | SMILES | log2 ratio of Biotin-Ahx-Ub-VS probe labelling
1 | O=C(CCl)N1CCCN(C(=O)c2ccc(Cl)cc2)CC1 | -0.589
2 | CN1C(=O)c2ccc(NC(=O)CCl)cc2C1=O | -2.49 (active)
3 | C[C@@H](NC(=O)CCl)c1cccc(C#N)c1 | -0.466
4 | O=C(CCl)N1CCC(OCc2ccccc2F)CC1 | -2.86 (active)
5 | N#Cc1ccc(Cl)cc1NC(=O)CCl | -1.7 (active)
6 | O=C(CCl)NC1CCN(C(=O)C2CCCCC2)CC1 | -0.826
7 | O=C(CCl)NCc1cccc(F)c1 | -1.16 (active)
8 | Cc1noc(N2CCN(C(=O)CCl)CC2)n1.Cl | 0.15
9 | Cc1ccc(CC(NC(=O)CCl)c2ccccn2)cc1.Cl (stereo not given) | -1.64 (active)
10 | COc1ccc(C2CCCN2C(=O)CCl)c(OC)c1 (stereo not given) | -0.545
11 | O=C(CCl)N1CCCC1c1ccsc1 (stereo not given) | -1.07 (active)
12 | Cl.Cn1nc2c(c1CNC(=O)CCl)CCCC2 | -1.63 (active)
13 | Cc1ccc(N(CCC#N)C(=O)CCl)cc1C | -2.17 (active)
14 | O=C(CCl)Nc1ccc(N2CCCC2=O)cc1 | -1.2 (active)
15 | O=C(CCl)NC1CCS(=O)(=O)c2ccccc21 (stereo not given) | -1.22 (active)
16 | COc1ccccc1C(C)NC(=O)CCl (stereo not given) | -0.998
17 | O=C(CCl)Nc1ccc(Cl)c(F)c1 | -1.86 (active)
18 | COc1ccc(Cl)cc1NC(=O)CCl | -1.52 (active)
19 | Cc1n[nH]c(=O)c2c(NC(=O)CCl)oc(C)c12 | -0.15
20 | O=C(CCl)N1CCC(S(=O)(=O)c2ccc(F)cc2)CC1 | -0.527

Row | SMILES | log2 ratio of Biotin-Ahx-Ub-VS probe labelling
21 | Cc1nc(CNC(=O)CCl)c2ccccn12.Cl | -0.406
22 | CS(=O)(=O)c1ccc(NC(=O)CCl)cc1 | -1.23 (active)
23 | O=C(CCl)N1CCC(C(O)c2ccc(F)cc2)CC1 (stereo not given) | -0.764
24 | Cc1ccc(C)c(Oc2ccc(CNC(=O)CCl)cn2)c1.Cl | -1.8 (active)
25 | O=C(CCl)N1CC=C(c2c[nH]c3ccccc23)CC1 | -2.41 (active)
26 | CN(C)S(=O)(=O)c1ccccc1CNC(=O)CCl | -1.15 (active)
27 | COc1ccc(-c2csc(NC(=O)CCl)n2)cc1 | -1.46 (active)
28 | Cl.O=C(CCl)N[C@H]1C[C@@H](n2cccn2)C1 | -0.848
29 | O=C(CN1CCN(C(=O)CCl)CC1)Nc1cccc(F)c1 | -0.698
30 | Cc1c(C#N)c(NC(=O)CCl)n(Cc2ccco2)c1C | -2.32 (active)
31 | CC(=O)Nc1ccc(NC(=O)CCl)cc1 | -1.31 (active)
32 | O=C(CCl)NCC(=O)N1CCCC1 | -0.323
33 | Cc1nc(CC2CCN(C(=O)CCl)CC2)no1 | -0.733
34 | CCN(C(=O)CCl)C1CCS(=O)(=O)C1 (stereo not given) | 0.0777
35 | Cc1ccc(C)c(NC(=O)CCl)c1 | -1.52 (active)
36 | Cl.Cn1nccc1C(NC(=O)CCl)c1ccccc1 (stereo not given) | -1.2 (active)
37 | CC(NC(=O)CCl)c1cccc(Cl)c1 (stereo not given) | -1.59 (active)
38 | Cc1cccc(C)c1NC(=O)CCl | -0.74
39 | Cl.O=C(CCl)N1CCn2ncc(O)c2C1 | -0.764
40 | CC(C)n1nccc1NC(=O)CCl | -0.897

— the supplement of paper PMC11732987, “Enantioselective OTUD7B fragment discovery through chemoproteomics screening and high-throughput optimisation” (Communications Chemistry, 2025)
